These results are taken from PubChem BioAssay (NCI).

Molecules are shown by their SMILES. About 83,000 compounds went through this panel and 20% of them were active in at least one assay; those are over-represented in the sample as a whole.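 Plates (96-well) were seeded with cells, treated with compound at one concentration, and incubated for 48 hours before percent growth was determined.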 Values without a mark were called inactive. Active and inactive are the calls of the source. How the source made its calls: active means growth percent below 10; inactive means the rest.

The first experiment concerns SF-295 CNS. The experiment in a line: NCI-60 one-dose screen, 48 h (100 = growth as untreated, 0 = no growth, -100 = all killed). Conditions: 10 µM unless noted.
As to `COc1cc(C2CC(=O)Nc3c2cnn3C)cc(OC)c1OC` (stereo not drawn), the growth was 105%. As to `C=C(c1ccc(C(=O)NCCCn2ccnc2)cc1)c1cc2c(cc1C)C(C)(C)CCC2(C)C`, the growth was -29.6% (active). On the same count and under the same terms, to `Nc1c(Br)cc2c(c1Br)Cc1cc(Cl)ccc1-2` belongs 87.8%. Regarding `CCCCCCCCCCCCNC(=O)N[C@H](C(=O)N[C@H]1/C=C/CCNC(=O)/C=C/[C@H](C)NC1=O)C(C)C`, the growth was -37.4% (active). Same read-out and setting: the figure for `C=C(C)[C@@H]1CC[C@]2(C(=O)NS(=O)(=O)c3ccccc3)CC[C@]3(C)[C@H](CC[C@@H]4[C@@]5(C)CC[C@H](OC(=O)NS(=O)(=O)c6ccccc6)C(C)(C)[C@@H]5CC[C@]43C)[C@@H]12` is 1.73% (active); for `Cc1cc(-c2ccccc2)on1` it is 100%.

For the compound `CNC(=O)c1c(NC(=O)c2cccc(C(F)(F)F)c2)sc2c1CCC(=O)C2`, the growth was -10.4% (active). Turning to `COc1ccccc1/C=C/C(=O)CCC(=O)O`, the growth was 105%.

With `NNc1ccc(S(N)(=O)=O)cc1`, the growth was 105%. With `CCc1c(C)c2ccc(O)c(-c3cc(-c4ccccc4)c(C#N)c(=O)[nH]3)c2oc1=O`, the growth is 97.4%. Same read-out and setting: to `O=C1OCC2=C1C(c1ccccc1)c1cc3c(cc1N2CCO)OCO3` (stereo not drawn) belongs -12.8% (active); to `CCCCCCCCCCCCNC(=O)N[C@H](C(=O)N[C@H]1/C=C/OCCNC(=O)/C=C/[C@H](C(C)C)NC1=O)C(C)C`, 95.2%. For `COc1ccc2c(c1)OC1=C(C(=O)OC1)C2c1cc(OC)c2c(c1)OCCO2` (stereo not drawn), the growth was 7.02% (active). Same read-out and setting: to `O=S1(=O)NCCN1CCNc1nccc(-c2c(-c3cccc(O)c3)nc3sccn23)n1` belongs 93.2%; to `O=C(CC(=O)C(F)(F)C(F)(F)C(F)(F)F)c1cc2ccccc2o1`, 99.2%; to `Clc1cc2nc(-c3ccccc3)c(-c3ccccc3)nc2cc1Cl`, 98.7%. On the same count and under the same terms, to `CC(C)(C)c1ccc(C(=O)Nc2sc3cc(O)ccc3c2C(N)=O)cc1` belongs 63.5%; to `CC1=CCC2C1CC=C(C)C(CC[C@H]1[C@@](C)(O)CCC3OC(C)(C)[C@H](OC(=O)c4ccccc4)CC[C@@]31C)C2(C)C` (stereo partly drawn), 84.7%; to `CC(=O)C1CCC2C3CC(C)=C4CC(O)CCC4(C)C3CCC12C` (stereo not drawn), 113%.

Regarding `CCCCCCCCCCCCCC`, the growth is 99.2%. On the same count and under the same terms, the figure for `CCN(CCC#N)c1ccccc1` is 102%; for `O=S1(=O)NCCCN1CCNc1nccc(-c2c(-c3cccc(O)c3)nc3sccn23)n1` it is 112%; for `COc1ccc(-c2conc2-n2nc(-c3ccccc3)nc2-c2ccccc2)cc1` it is 98.8%. Same read-out and setting: to `COc1ccccc1CNCCCN1C(=O)c2ccc3c4c(ccc(c24)C1=O)C(=O)N(CCCCNCCCN)C3=O` belongs 54.8%.

On to `Cc1ccc(C(=O)CC(=O)C(F)(F)C(F)(F)C(F)(F)F)s1`, for which the growth is 103%. On the same count and under the same terms, the figure for `O=C1CCCN1C(O)CCN(Cc1ccccc1)Cc1ccc(Cl)cc1` (stereo not drawn) is 94.2%; for `Nc1c(N)c2ccccc2c2ccccc12` it is 100%; for `CCOC(=O)C1=C(C)NC(=S)NC1c1ccccc1` (stereo not drawn) it is 103%. Same read-out and setting: to `CCOC(=O)C1=C(C(=O)OCC)N(c2cc(OC)c(OC)c(OC)c2)C(N)=C(C#N)C1c1cc(=O)[nH]c2ccccc12` (stereo not drawn) belongs 94.3%; to `CC(=O)Nc1ccc(/C=N/N2CCCCCC2)cc1`, 94.3%; to `CCOC(=O)c1cnc(SCC)nc1SC#N`, 106%.

Take `COc1cc(OC)c(C(=O)/C=C/c2cccc(OC(C)=O)c2)cc1CC=C(C)C`: the growth was 97.7%. On the same count and under the same terms, the figure for `CN1CCCN(CCNc2nccc(-c3c(-c4cccc(O)c4)nc4sccn34)n2)S1(=O)=O` is 57.8%; for `CCN(CC)c1ccc(/C=C2/NC(=O)NC2=O)cc1` it is 23.6%. Still for that read-out and setting: the figure for `CCOC(=O)c1ccc2c(c1)[n+](=O)c(C(=O)c1ccc3ccccc3c1)c(C(F)(F)F)n2[O-]` is -84.8% (active).

The test system of another experiment is SF-539 CNS. The description is as above. To be noted: 10 µM unless noted.
As for `COc1cc(C2CC(=O)Nc3c2cnn3C)cc(OC)c1OC` (stereo not drawn), the growth was 103%. Regarding `C=C(c1ccc(C(=O)NCCCn2ccnc2)cc1)c1cc2c(cc1C)C(C)(C)CCC2(C)C`, the growth was 2.41% (active). The same measure, in the same setting: to `Nc1c(Br)cc2c(c1Br)Cc1cc(Cl)ccc1-2` belongs 89.5%. Regarding `CCCCCCCCCCCCNC(=O)N[C@H](C(=O)N[C@H]1/C=C/CCNC(=O)/C=C/[C@H](C)NC1=O)C(C)C`, the growth was -49.4% (active). Same read-out and setting: the figure for `C=C(C)[C@@H]1CC[C@]2(C(=O)NS(=O)(=O)c3ccccc3)CC[C@]3(C)[C@H](CC[C@@H]4[C@@]5(C)CC[C@H](OC(=O)NS(=O)(=O)c6ccccc6)C(C)(C)[C@@H]5CC[C@]43C)[C@@H]12` is -34.3% (active); for `FC(F)(F)c1cc(-c2nnc3n2N=C(Cl)CS3)cc(C(F)(F)F)c1` it is 109%; for `Cc1cc(-c2ccccc2)on1` it is 88.8%. In the case of `CNC(=O)c1c(NC(=O)c2cccc(C(F)(F)F)c2)sc2c1CCC(=O)C2`, the growth is -30% (active).

For `COc1ccccc1/C=C/C(=O)CCC(=O)O`, the growth is 97.5%. The same measure, in the same setting: the figure for `NNc1ccc(S(N)(=O)=O)cc1` is 98.6%.

Take `CCc1c(C)c2ccc(O)c(-c3cc(-c4ccccc4)c(C#N)c(=O)[nH]3)c2oc1=O`: the growth is 113%. Still for that read-out and setting: to `O=C1OCC2=C1C(c1ccccc1)c1cc3c(cc1N2CCO)OCO3` (stereo not drawn) belongs -0.802% (active); to `CCCCCCCCCCCCNC(=O)N[C@H](C(=O)N[C@H]1/C=C/OCCNC(=O)/C=C/[C@H](C(C)C)NC1=O)C(C)C`, 54.6%; to `COc1ccc(-n2nc(C(=O)Nc3ccc(F)cc3)nc2-c2cc(OC)c(OC)c(OC)c2)cc1`, 88.3%. On the same count and under the same terms, to `COc1ccc2c(c1)OC1=C(C(=O)OC1)C2c1cc(OC)c2c(c1)OCCO2` (stereo not drawn) belongs 3.93% (active); to `O=S1(=O)NCCN1CCNc1nccc(-c2c(-c3cccc(O)c3)nc3sccn23)n1`, 109%; to `O=C(CC(=O)C(F)(F)C(F)(F)C(F)(F)F)c1cc2ccccc2o1`, 94.1%.

For `Clc1cc2nc(-c3ccccc3)c(-c3ccccc3)nc2cc1Cl`, the growth is 97.3%.

For the compound `CC(C)(C)c1ccc(C(=O)Nc2sc3cc(O)ccc3c2C(N)=O)cc1`, the growth is 53.9%. Consider `CC1=CCC2C1CC=C(C)C(CC[C@H]1[C@@](C)(O)CCC3OC(C)(C)[C@H](OC(=O)c4ccccc4)CC[C@@]31C)C2(C)C` (stereo partly drawn), for which the growth is 99.1%.

As to `CC(=O)C1CCC2C3CC(C)=C4CC(O)CCC4(C)C3CCC12C` (stereo not drawn), the growth was 90.7%. Same read-out and setting: to `CCCCCCCCCCCCCC` belongs 109%; to `CCN(CCC#N)c1ccccc1`, 96.5%.

Take `O=S1(=O)NCCCN1CCNc1nccc(-c2c(-c3cccc(O)c3)nc3sccn23)n1`: the growth was 70.3%. Same read-out and setting: the figure for `COc1ccc(-c2conc2-n2nc(-c3ccccc3)nc2-c2ccccc2)cc1` is 107%; for `COc1ccccc1CNCCCN1C(=O)c2ccc3c4c(ccc(c24)C1=O)C(=O)N(CCCCNCCCN)C3=O` it is -61.1% (active); for `Cc1ccc(C(=O)CC(=O)C(F)(F)C(F)(F)C(F)(F)F)s1` it is 98.7%. Still for that read-out and setting: to `O=C1CCCN1C(O)CCN(Cc1ccccc1)Cc1ccc(Cl)cc1` (stereo not drawn) belongs 114%; to `Nc1c(N)c2ccccc2c2ccccc12`, 94.6%; to `CCOC(=O)C1=C(C)NC(=S)NC1c1ccccc1` (stereo not drawn), 97.2%. Consider `CCOC(=O)C1=C(C(=O)OCC)N(c2cc(OC)c(OC)c(OC)c2)C(N)=C(C#N)C1c1cc(=O)[nH]c2ccccc12` (stereo not drawn), for which the growth was 87.7%. Same read-out and setting: to `CC(=O)Nc1ccc(/C=N/N2CCCCCC2)cc1` belongs 83.6%. The same measure, in the same setting: the figure for `CCOC(=O)c1cnc(SCC)nc1SC#N` is 89.2%; for `COc1cc(OC)c(C(=O)/C=C/c2cccc(OC(C)=O)c2)cc1CC=C(C)C` it is 90.6%; for `COc1cc2ccc(C(C)=O)cc2cc1OC` it is 95.6%. On the same count and under the same terms, to `CN1CCCN(CCNc2nccc(-c3c(-c4cccc(O)c4)nc4sccn34)n2)S1(=O)=O` belongs 57.8%. As for `CCN(CC)c1ccc(/C=C2/NC(=O)NC2=O)cc1`, the growth is 6.57% (active). Still for that read-out and setting: to `CCOC(=O)c1ccc2c(c1)[n+](=O)c(C(=O)c1ccc3ccccc3c1)c(C(F)(F)F)n2[O-]` belongs -100% (active).
